SMN2 splice enh – qHTS Assay for Enhancers of SMN2 Splice Variant Expression | HEK293 SMN2-luciferase splicing reporter, luminescence, 30-36 h | Potency, µM (titrated, usually from 46.1 µM), for inactives: at the top dose activity change, positive = activation, actives largely listed as activators | 210,000 tested, 2.8% active | AID 1458, 2008; also: % of control where 0% means no effect; nearly all actives have a fitted effect of over 55% in size
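qHTS luciferase splicing reporter: luminescence rises when SMN2 exon 7 is included in transfected HEK293 cells. Compound exposure lasted 30-36 h at 37C, with 4.5 mM final sodium butyrate as control, followed by a ONE-Glo read.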
Rab9 promoter act – qHTS Assay for Rab9 Promoter Activators; Potency, µM (series often up to 9.22 µM), without a hit: at the top dose activation, negative = inhibition, actives largely listed as activators; Huh7 Rab9 promoter-luciferase reporter, luminescence, 24 h; AID 485297, 2010; 320,000 tested, 2.8% active; also: % of control where 0% means no effect; nearly all actives have a fitted effect of over 60% in size
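Huh7 cells stably carrying Rab9 promoter–luciferase reporter, plated 1500 cells/well, compound added after 2 h and incubated 24 h at 37 °C; luciferase luminescence then read after 10 min with detection reagent.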
FLuc counter – qHTS profiling assay for firefly luciferase inhibitor/activator using purifed enzyme and Km concentrations of substrates (counterscreen for miR-21 project); Luciferin 4-monooxygenase (Photinus pyralis), P08659; purified FLuc, Km substrates, luminescence inhibition; Potency, µM (highest dose often 57.5 µM), without a hit: at the highest dose activity change, negative = inhibition, actives largely listed as inhibitors; 360,000 tested, 6.9% active;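 also: plate controls were vehicle for no effect and reference inhibitor for full effect; nearly all actives have a fitted effect of over 55% in size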
Target sequence (P08659 whole entry, looked up): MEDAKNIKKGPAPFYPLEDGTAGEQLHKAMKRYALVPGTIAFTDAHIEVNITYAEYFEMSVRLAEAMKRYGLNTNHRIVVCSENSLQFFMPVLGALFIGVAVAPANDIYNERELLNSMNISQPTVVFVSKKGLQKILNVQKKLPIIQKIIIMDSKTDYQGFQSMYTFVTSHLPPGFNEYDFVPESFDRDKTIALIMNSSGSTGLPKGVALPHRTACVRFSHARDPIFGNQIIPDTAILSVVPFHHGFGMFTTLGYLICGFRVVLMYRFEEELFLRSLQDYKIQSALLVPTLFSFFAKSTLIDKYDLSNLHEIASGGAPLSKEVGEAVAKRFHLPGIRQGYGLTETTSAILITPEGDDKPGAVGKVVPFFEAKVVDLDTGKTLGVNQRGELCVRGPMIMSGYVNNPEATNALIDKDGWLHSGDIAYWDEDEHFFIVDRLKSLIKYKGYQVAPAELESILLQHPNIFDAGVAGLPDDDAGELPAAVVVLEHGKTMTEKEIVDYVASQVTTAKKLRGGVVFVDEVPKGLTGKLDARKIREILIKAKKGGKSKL
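Purified P. pyralis luciferase, 10 nM final, with Km-level 10 uM D-luciferin and 10 uM ATP in 50 mM Tris acetate pH 7.5, 10 mM Mg acetate, 0.01% Tween-20, 0.05% BSA; 6-point qHTS titration about 60 µM downward; luminescence read.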
NPC1 prom act – qHTS Assay for NPC1 Promoter Activators; Huh7 NPC1 promoter luciferase reporter, 24 h; Potency, µM (series often up to 9.22 µM), for inactives: at the highest dose activation, hits mostly activators; 320,000 tested, 2.4% active; also: % of control where 0% means no effect; nearly all actives have a fitted effect of over 60% in size
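NPC1 promoter–luciferase Huh7 cells; 24 h compound; luminescence.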
ELG1 genotox – qHTS screen for small molecules that induce genotoxicity in human embryonic kidney (HEK293T) cells expressing luciferase-tagged ELG1; HEK293T ELG1-luciferase reporter, luminescence, 16 h; Potency, µM (highest dose often 46 µM), for inactives: at the top dose activity change, positive = activation, usual class: activators; 330,000 tested, 1.3% active; AID 504466, 2011; also: % of control where 0% means no effect; nearly all actives have a fitted effect of over 60% in size
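Luminescence read-out: rising ELG1-luciferase signal, reflecting elevated ELG1 protein under genetic stress, flags genotoxic compounds. Cells were treated for 16 hr at 37 °C before ONE-Glo detection.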
An asterisk follows results filed as active; ? = inconclusive; nt = no result given; [ ] = another dose, or the depositor's remark. In the library only some 7.5% were active in any assay of this set; here they are far more common. Calls follow the shape of the dose curve; as a rule, active = well fitted curve in the direction sought with a large enough effect; inconclusive = small, poorly fitted or top-dose-only effect, or another doubt; inactive = no such curve, though single readings can be large; an effect the other way counts as inactive or inconclusive. Potency is read from the fitted curve at half-maximal effect.

SMILES	SMN2 splice enh	Rab9 promoter act	FLuc counter	NPC1 prom act	ELG1 genotox
COc1cccc(-c2nc(-c3ccc(NC(=O)c4ccncc4)cc3)no2)c1	-67%	28%	-9%	3%	1%
CCCC(=O)Nc1ccc(C(=O)n2nnc3ccccc32)cc1	7%	-4%	-1%	-4%	0%
Cc1cccc(N/N=C/c2ccccc2O)c1	11µM*	4µM*	6µM*	?	?
O=C(c1ccccc1)N1CCN(CC(O)COc2cccc3ccccc23)CC1 (stereo not given)	nt	4%	1%	3%	0%
COc1ccc(Cl)cc1C(=O)NC1=NCCS1	nt	14%	?	0%	3%
CCc1cccc(NC(=O)COc2ccccc2)c1	-34%	27%	?	14%	?
CCC(=O)Nc1nnc(S(=O)(=O)N2CCCC2)s1	nt	2%	-1%	2%	1%
CCCSc1nn2c(=O)c3ccccc3nc2s1	35µM*	2µM*	7.6µM*	4µM*	2.9µM*
Cc1ccccc1NC(=O)Cc1nc(COC(=O)c2ccc(O)cc2O)cs1	nt	-3%	?	0%	0%
O=C(Nc1ccc(OCc2ccccc2)cc1)c1cccs1	nt	4.5µM*	17µM*	2.8µM*	?
O=C(CNCc1ccccn1)Nc1cc(C(F)(F)F)ccc1N1CCOCC1	nt	-3%	-3%	0%	-2%
c1c2c(cc3sc(N4CCCCC4)nc13)OCO2	3.2µM*	0.32µM*	0.67µM*	0.4µM*	?
Cc1csc2nc(CSc3nc4ccccc4o3)c(Br)n12	?	2.5µM*	8.5µM*	3.5µM*	2.9µM*
O=C(Nc1nnc(-c2ccccc2Cl)o1)c1ccco1	?	-4%	6µM*	20%	?
COc1ccc(CNC(=O)C(C)N2C(=O)NC3(CCCCCCC3)C2=O)cc1 (stereo not given)	nt	2%	0%	0%	-14%
C/C(=C\C(=O)c1ccccc1)NNC(=O)c1ccc(Cl)cc1	nt	8%	-16%	-2%	2%
COC(=O)C(Cc1ccc(O)cc1)N1Cc2ccccc2C1=O (stereo not given)	nt	1.8µM*	15µM*	4µM*	?
CCN(CCn1cccn1)C(=O)c1cc(COc2ccc(F)c(F)c2)on1	nt	24%	?	13%	9%
CC1CCc2nc(/C(C#N)=C/c3ccncc3)sc2C1 (stereo not given)	18µM*	3.2µM*	9.5µM*	2.8µM*	?
CCOC(=O)N1CCN(CC(O)COc2ccc(OC)cc2C(C)(C)C)CC1 (stereo not given)	-4%	-4%	0%	-2%	-3%
CC(=O)COc1ccc2c(c1C)O/C(=C\c1ccco1)C2=O	nt	?	5.4µM*	?	?
COc1cc(C(=O)NNC(=O)/C=C/c2ccco2)cc(OC)c1OC	nt	nt	nt	nt	1%
O=C(O)c1ccc(-c2nc3ccccc3s2)o1	nt	?	6µM*	?	12%
COc1ccccc1C(=O)Nc1cccc2cccnc12	nt	?	17µM*	24%	8%
N/C(=N\OC(=O)c1ccc2c(c1)OCO2)c1cccc([N+](=O)[O-])c1	-9%	?	0.43µM*	7%	?
SMILES	SMN2 splice enh	Rab9 promoter act	FLuc counter	NPC1 prom act	ELG1 genotox
CC(C)CNC(=O)c1cc(-c2ccco2)on1	?	4µM*	13µM*	4µM*	?
Cc1ccc(CN2CCC(CNC(=O)c3cc4ccc5cccnc5c4[nH]3)CC2)cc1	nt	nt	-2%	nt	nt
CCn1cc(S(=O)(=O)Nc2ccc3c(c2)OCCO3)cn1	nt	-9%	17µM*	3%	?
O=C(N/N=C/c1ccsc1)c1c[nH]c2ccccc12	nt	2.8µM*	11µM*	3.5µM*	16µM*
Cc1ccnc(NC(=O)CNC(=O)c2ccc3c(c2)OCO3)c1	nt	1%	-6%	0%	19%
O=C(COc1ccc(F)cc1)Nc1ccc2c(c1)OCCO2	nt	4µM*	5.4µM*	2.8µM*	?
O=C(Nc1ccc(NC(=O)c2ccco2)c(Cl)c1)c1ccc2c(c1)OCCO2	nt	4µM*	0.48µM*	?	11%
CCC1Oc2ccc(C)cc2N(CC(=O)NCc2cccs2)C1=O (stereo not given)	-28%	-10%	-14%	-1%	15%
Cc1ccc(/C=C/C(=O)Nc2ccc(S(N)(=O)=O)cc2)o1	-5%	-2%	?	-1%	-1%
COc1cccc(NC(=O)C2CCN(S(=O)(=O)c3ccc4[nH]c(=O)oc4c3)CC2)c1	nt	0%	-1%	-4%	7%
Nc1nc(N2CCCCC2)nc2ccccc12	16%	0%	?	3%	0%
CN(C(=O)Nc1cnc2ccccc2c1)c1ccccc1	?	2.8µM*	?	?	?
CCCN(c1ccccc1C(=O)O)S(=O)(=O)c1ccc2c(c1)n(C)c(=O)n2C	nt	-2%	-3%	0%	0%
O=C(CSc1ccccn1)N1CCOCC1	-4%	-6%	1%	-4%	0%
O=c1c2ccccc2sn1-c1cc(S(=O)(=O)N2CCOCC2)ccc1N1CCCC1	14%	-2%	5.4µM*	12%	-1%
Cc1csc2ncc(C(=O)Nc3ccc4c(c3)OCCO4)c(=O)n12	4.5µM*	2.2µM*	?	?	2.3µM*
CN1CCN(c2ccc(NC(=O)c3ccc(-c4ccc(Br)cc4)o3)cc2)CC1	-63%	6%	?	1%	-2%
O=C(Nc1ccc(N2CCOCC2)cc1)c1cccc(-n2cnnc2)c1	nt	-3%	?	-1%	-5%
CCOC(=O)N/N=C/c1ccc(F)cc1	11%	28%	?	25%	12%
O=C(COc1ccc(Cl)cc1[N+](=O)[O-])NC1CCCCC1	11µM*	1.4µM*	11µM*	?	?
C/C(=N/NC(=O)c1ccc(C)s1)c1cccc(NC(=O)COc2ccc(Cl)cc2Cl)c1	5%	0.5µM*	2.1µM*	0.56µM*	17%
O=C(NCCc1ccccc1F)c1ccc2c(c1)OCCO2	nt	0.0006µM*	0.048µM*	0.025µM*	?
CCCCOc1ccc2ccccc2c1C=O	-1%	20%	21µM*	20%	12%
O=C(NCCC1=CCCCC1)c1cnccn1	11µM*	3.2µM*	?	?	15µM*
CC(=O)Nc1ccc2nc(NC(=O)c3cccnc3)sc2c1	nt	?	12µM*	?	11%
O=C(NN/C(=N/S(=O)(=O)c1ccc(Cl)cc1)c1ccccc1)c1ccc(O)cc1	22%	0%	15µM*	6%	?
O=C(N/N=C/c1ccc(O)cc1)Nc1cccc2nsnc12	nt	28%	12µM*	11%	1%
O=C(Nc1ccc(Cl)cn1)Nc1ccccc1Cl	26%	?	-10%	8%	14%

From PubChem BioAssay
